Results filed as inconclusive are left out. Values without a mark were called inactive. Activity calls are given as the source filed them. The call rests on the fitted dose curve; in most records, active means well fitted inhibition curve with a large enough effect; inconclusive means small, poorly fitted or top-dose-only effect; inactive means flat fitted curve, though single readings scatter.
test system: astro; assay: Drug repurposing screens with cells derived from glioblastoma tumor samples (AID 1345199); conditions: viability, ATP luminescence, 48 h; series mostly up to 45.9 µM; activity, negative = cell killing: at the top concentration; further: nearly all actives have a fitted effect of over 40% in size
Method: CD133+ cells were isolated from GBM patient biopsies and cultured as neurospheres. Neurospheres from four patients were used to screen the NCATS pharmaceutical collection (NPC) library of approved drugs and bioactive compounds. […] The neurospheres were incubated with drugs for 48 hours in 1536-well format, then assayed with an ATP content cell viability assay. […] These hits were cherry picked to confirm activity in the four original GBM lines screened plus three other slower growing GMB lines (unable to yield enough cells for a full primary screen). Variable activities of the confirmed primary hits in the different GBM patient lines were observed. The patient line 206 responded to the greatest number of compounds and line 923 responded to the least amount of active compounds.
On the % scale 0 is the no-effect control and ±100 the full control effect.

SMILES | activity, negative = cell killing | Potency
CN1C(=O)C(O)N=C(c2ccccc2)c2cc(Cl)ccc21 (stereo not given) | -18% | 
COC(=O)C(Cl)C(=O)OC | -11.7% | 
C=CCN1C[C@H](C)N([C@H](c2ccc(C(=O)N(CC)CC)cc2)c2cccc(OC)c2)C[C@H]1C | -18.1% | 
COP(=S)(OC)Oc1cc(Cl)c(Cl)cc1Cl |  | inactive
CN1C(=O)NC(=O)C(C)(C2=CCCCC2)C1=O (stereo not given) |  | inactive
COc1ccc2c3c1O[C@H]1[C@H](O)CC[C@H]4[C@@H](C2)N(C)CC[C@@]341 | -12.6% [at 91.6 µM] | 
O=C1c2ccccc2C(=O)c2ccccc21 | -11.2% | 
CCCN(CCC)C(=O)Cc1c(-c2ccc(Cl)cc2)nc2ccc(Cl)cn12 | -14.1% | 
CC(C)c1c(CN(C)C(C)Cc2ccccc2)n(C)n(-c2ccccc2)c1=O (stereo not given) | -8.4% [at 21.2 µM] | 
O=C1Nc2ccc(Cl)cc2C(c2ccccc2Cl)=NC1O (stereo not given) | -5.65% | 
O=P1(N(CCCl)CCCl)NCCCO1 (stereo not given) | -15.9% | 
CCOP(=S)(OCC)Oc1ccc2c(C)c(Cl)c(=O)oc2c1 | -7.56% | 
C[C@]1(O)CC[C@H]2[C@@H]3CCC4=CC(=O)CC[C@]4(C)[C@@]3(F)[C@@H](O)C[C@@]21C | -4.95% | 
CN1CC[C@]23c4c5ccc(O)c4O[C@H]2[C@@H](O)C=C[C@H]3[C@H]1C5 | -29.9% [at 91.6 µM] | 
COc1ccc2c(c1)C13CCCC[C@@H]1C(C2)N(C)CC3 (stereo not given in full) | -22.7% | 
COc1cc(CC(C)N)cc(OC)c1OC (stereo not given) | -3.9% [at 108 µM] | 
COc1cc(OC)c(OC)cc1C=O | 1.14% [at 91.6 µM] | 
Cc1nnc2n1-c1ccc(Cl)cc1C(c1ccccc1Cl)=NC2 | -12.3% | 
O=c1[nH]oc2c1CCNC2 | -12.8% | 
CCCCC/C=C\C/C=C\C/C=C\C/C=C\CCCC(=O)NCC(=O)O | 0.313% [at 4.17 µM] | 

SMILES | activity, negative = cell killing | Potency
CN1C[C@H](C(=O)N[C@]2(C)O[C@@]3(O)[C@@H]4CCCN4C(=O)[C@H](Cc4ccccc4)N3C2=O)C=C2c3cccc4[nH]cc(c34)C[C@H]21 | -8.83% | 
COc1cc(CCN)cc(OC)c1OC | 3.29% [at 108 µM] | 
c1ccc(CN2CCNCC2)cc1 | -9% [at 194 µM] | 
CCN(CCO)CCn1c(Cc2ccccc2)nc2c1c(=O)n(C)c(=O)n2C | -5.74% | 
C[C@H]1[C@@H]2Cc3ccc(O)cc3[C@@]1(C)CCN2C | -9.02% [at 231 µM] | 
Nc1nc(N)nc(NC2CC2)n1 | -17.1% | 
CC(=O)OCC1=C(C(=O)O)N2C(=O)[C@@H](N)[C@H]2SC1 | -9.66% [at 21.2 µM] | 
CCN(CC)C(=O)[C@@H]1C=C2c3cccc4[nH]cc(c34)C[C@H]2N(C)C1 |  | inactive
COC(=O)[C@@H](N)CCCN/C(N)=N/[N+](=O)[O-] | -0.153% | 
CN1C(=O)CCS(=O)(=O)C1c1ccc(Cl)cc1 (stereo not given) |  | inactive
O=C(O)/C=C\C(=O)O | -5.46% | 
CC(C)c1cccc(C(C)C)c1O | -22.4% | 
CCCC(C)(COC(N)=O)COC(N)=O | -2.79% | 
Nc1ccccc1 | -0.126% | 
C[C@@H](N)[C@@H](O)c1ccccc1 | -15.3% [at 21.2 µM] | 
CCC1(c2ccccc2)C(=O)N(COC)C(=O)N(COC)C1=O | -9.87% | 
NC(=O)c1cc([N+](=O)[O-])cc([N+](=O)[O-])c1 | -12.4% | 
CC(C)N(CCC(C(N)=O)(c1ccccc1)c1ccccn1)C(C)C (stereo not given) | -13.3% | 
CCC(C)(C)c1ccc(O)cc1 | -7.46% | 
CCOC(=O)CC(SP(=S)(OC)OC)C(=O)OCC (stereo not given) |  | inactive

From PubChem BioAssay (NCATS)
